Measured values from PubChem BioAssay AID588773 (The Scripps Research Institute Molecular Screening Center, 2011).
Calls of active or inactive are those of the source.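 How the source made its calls: active means inhibition of plasma PAF acetylhydrolase at a set limit or more at 0.1 µM, with tenfold selectivity over all off-targets; inactive means inhibition below the limit or weaker selectivity.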

Assay: pPAFAH inhibition and serine hydrolase selectivity, late-stage follow-up, selectivity assay for pPAFAH inhibitor project, biochemical, gel-based, FP-Rh fluorescence, mouse, HTS hit compounds (AID 588773)
Conditions: gel-based competitive ABPP, proteome, MW 32 kDa protein, at 10 µM

outcome, inactive:
O=C(Oc1ccc(-c2ccccc2)cc1)N1CCOCC1
O=C(Oc1ccc(Oc2ccccc2)cc1)N1CCC(O)CC1
CCCCOC(=O)c1ccc(OC(=O)N2CCOCC2)cc1
O=C(Oc1ccc(-c2ccccc2)cc1)N1CCCCC1
O=C(/C=C/c1cccs1)c1cc(Br)ccc1OC(=O)N1CCOCC1
O=C(Oc1nsnc1N1CCOCC1)N1CCOCC1
O=C(CCCSc1ccc(Cl)cc1)Nc1cc(S(=O)(=O)N2CCOCC2)ccc1O
